Molecules are shown by their SMILES. The campaign covered roughly 2,200 compounds. About 480 (22%) were called active. The rule behind the calls is not given here. A selection follows. Entries with a potency or affinity are not part of this list.

The assay can be described thus: S. Typhimurium GFP fluorescence dose response in modified counterscreen for PhoP regulon inhibitor project (AID 1981). To be noted: 4 h; series mostly up to 150 µM.
As to `O=[N+]([O-])c1ccc(Sc2nc3ccccc3o2)c([N+](=O)[O-])c1`, the compound was called inactive.
As for `COc1ccc(-c2csc(NCc3ccco3)n2)cc1`, the call was inactive.
Next, `N#CC1=C(N)SC(N)=C(C#N)C1c1ccc([N+](=O)[O-])cc1`: “inactive”; `COc1cccc2c(=O)c3c(cnn3C)n(C)c12`: “inactive”; `COc1ccc(-c2cc(C(=O)O)[nH]n2)cc1OC`: “inactive”.
For `Cn1c(-c2ccc(N)cc2)nc2ccccc21` the value was “inactive”; for `CCC(=O)NC1=C(NC(C)c2ccccc2)C(=O)c2ccccc2C1=O` (centres undefined), “inactive”; for `COC(=O)c1sc2ccccc2c1-n1cccc1C(=O)C(=O)Nc1ccc(Cl)cc1`, “inactive”.
For `Cn1c(=O)n(CC(=O)Nc2ccccc2)c2ccccc21` the value was “inactive”; for `COc1ccc(C(=O)Nc2cc(C)ccc2NC(=O)COc2ccccc2)cc1`, “inactive”.
On to `CCN(Cc1ccccc1)C(=O)CN1C(=S)NC(C)(C)CC1C` (centres undefined), for which the compound was called inactive.
Consider `CCOC(=O)Cn1nnnc1C(C(C)C)N(Cc1cccs1)Cc1cc2cc(C)ccc2[nH]c1=O` (centres undefined), for which the compound was called inactive.
In the case of `CCN(CC)C(=O)CP(=O)(c1ccccc1)c1ccccc1`, the result was inactive.
For `Cc1cc(C2=NNC(=NC3CC3)SC2)c(C)n1-c1ccccc1` the value was “inactive”; for `Nc1cc(N)nc(SCC(=O)Nc2ccc3c(c2)OCCCO3)n1`, “inactive”.
For `COc1ccc(C(=O)N2CCN(C(=O)c3ccco3)CC2)cc1OC` the value was “inactive”; for `CCOC(=O)c1sc2nccc(N(C)C)c2c1N=CNOCc1c(F)cccc1Cl`, “inactive”; for `O=C(CSc1nnc(-c2cccs2)n1-c1ccccc1)NCc1ccc2c(c1)OCO2`, “inactive”.
For `COc1cccc(-c2nnc(SCC(=O)Nc3ccc(OC)c(OC)c3)n2N)c1` the value was “inactive”; for `CCCc1cc(-c2nc(N)ncc2-c2ccc3c(c2)OCCCO3)c(O)cc1OC`, “inactive”; for `CCC(CC)C(=O)Nc1cccc(C(=O)N2CCCC2)c1`, “inactive”.
Consider `CCOC(=O)c1[nH]c2ccccc2c1NC(=O)NC1CCCCC1`, for which the outcome was inactive.
Next, `CCOC(=O)CCCNC(=O)COC(=O)CCC(=O)c1ccc(F)cc1`: “inactive”; `Cn1c(-c2ccc3nc(N)sc3c2)nc2cc(N)ccc21`: “inactive”.
For `CCOC(=O)COc1ccccc1/C=C\[N+](=O)[O-]` the value was “inactive”.
For `COc1cc(C=O)ccc1OCCCOc1ccccc1[N+](=O)[O-]` the value was “inactive”.
Turning to `COc1ccc([N+](=O)[O-])cc1NC(=O)C(C)OC(=O)c1ccccc1C(=O)c1ccc(Cl)cc1` (centres undefined), the result was inactive.
Next, `Cc1ccc(S(=O)(=O)N2CCCC2C(=O)OCc2ccco2)cc1` (centres undefined): “inactive”; `Cc1nc2c(C(=O)NCCC(C)C)c[nH]n2c(=O)c1Cc1ccccc1F`: “inactive”.
In the case of `O=C(CCn1nnc(-c2cccs2)n1)NCc1ccccc1Cl`, the outcome was inactive.
Next, `Cc1ccc(CCNC(=O)C2CCCN(S(=O)(=O)c3c(C)noc3C)C2)cc1` (centres undefined): “inactive”; `CC(C)Cn1c(-c2ccccc2)nc2ccccc2c1=O`: “inactive”; `COc1ccc(Cl)cc1C(=O)CSc1nc(N)cc(N)n1`: “inactive”.
For `COc1ccc(-c2c/c(=N\c3nc(-c4ccccc4)c(C)s3)c3ccccc3o2)cc1O` the value was “inactive”; for `O=C(N/N=C/c1ccc(F)cc1)c1cc(-c2ccco2)nc2ccccc12`, “inactive”.
For `Cc1ccccc1OCC(=O)N/N=C/c1ccco1` the value was “inactive”; for `Cc1ccc(NC(=O)CO/N=C(\N)c2nonc2N)cc1`, “inactive”; for `COC(=O)c1ccc(NC(=S)Nc2ccc3ccccc3c2)cc1`, “inactive”.
Consider `Cn1ccnc1SCC(=O)Nc1sccc1C#N`, for which the result was inactive.
For `NC1=NC2=C(CCCC2)C2(CCCCC2)S1` the value was “inactive”; for `CCCCn1c(O)c(C(CC)=Nc2ccc3c(c2)CCC3)c(=O)[nH]c1=O`, “inactive”.
Next, `CC(C)c1ccc(O)c(NC(=O)c2cncc(Br)c2)c1`: “inactive”; `COc1ccccc1N1CCN(c2ccc(-c3ccccc3)nn2)CC1`: “inactive”; `Cc1ccccc1Nc1nnc(SCC(=O)NC2CCCc3ccccc32)s1` (centres undefined): “inactive”.
For `Cc1[nH]nc2c1C(c1cc(Br)cs1)C(C#N)=C(N)O2` (centres undefined) the value was “inactive”; for `CCCOc1ccc(Cn2cnc3ccccc32)cc1`, “inactive”.
For `O=C(OCC1COc2ccccc2O1)c1ccccc1F` (centres undefined), the result was inactive.
For `CN(C)CCOC(=O)Cc1ccc(Cl)cc1` the value was “inactive”; for `CC(=O)N(Cc1ccc(Cl)cc1)c1cnccn1`, “inactive”; for `C/C(Nc1ccc(F)cc1)=C(/C#N)C(N)=O`, “inactive”.
For `Cc1ccc2c(c1)cc(CN(Cc1ccc3c(c1)OCO3)C(=O)c1cnccn1)c1nnnn12` the value was “inactive”; for `Cc1nnc(NC(=O)CSc2ncnc3scc(-c4ccccc4)c23)s1`, “inactive”; for `O=C(CSc1nnnn1-c1ccccc1)CC(=O)Nc1ccc(Cl)cc1`, “inactive”.
With `O=C(CSc1nnc2c(Cl)cc(Cl)cn12)NC1CCS(=O)(=O)C1` (centres undefined), the call was inactive.
For `COc1ccc(/C=C2\CN(Cc3ccccc3)C/C(=C\c3ccc(OC)cc3)C2=O)cc1` the value was “inactive”.
For the compound `Cc1cccc(C)c1NC(=O)CSc1nnc(NC(=O)CN2CCOCC2)s1`, the call was inactive.
Next, `Cc1cc(C(=O)N/N=C/C=C/c2ccc3c(c2)OCO3)n[nH]1`: “inactive”.
For `Cc1cc(C(=O)N/N=C/c2cccc([N+](=O)[O-])c2O)n[nH]1` the value was “inactive”; for `O=C(N/N=C/c1cccn1-c1ccc([N+](=O)[O-])cc1)C(O)c1ccccc1` (centres undefined), “inactive”.
For `CN(C)C(=O)c1cn(N(C)c2ncc(C(F)(F)F)cc2Cl)c(=O)c2ccccc12` the value was “inactive”; for `Cc1ccc(-c2cc(-c3ccc(Cl)cc3)c(C#N)c(N)n2)o1`, “inactive”; for `CC(=O)c1cccc(NC(=O)NCc2ccco2)c1`, “inactive”.
On to `Nc1nc(-c2ccc(Br)cc2)cs1`, for which the result was inactive.
Next, `COc1ccc(-c2cc(N3CCCC3)n3ncnc3n2)cc1`: “inactive”; `Cc1ccccc1NC(=S)N(CCCN1CCOCC1)Cc1ccccn1`: “inactive”; `O=c1[nH]c2ccccc2n1C1=CCCC1`: “inactive”.
Next, `CCn1c(Cc2c(C)[nH]c3ccccc23)n[nH]c1=S`: “inactive”; `Cc1cccc(C)c1NC(=O)CCCSc1nnc(-c2ccc(Cl)cc2)n1-c1ccccc1`: “inactive”; `COc1ccccc1-c1cc(C(=O)Nc2cc(C)nn2-c2ccccc2)no1`: “inactive”.
Next, `Cc1ccc(-n2nc(-c3ccc(N)cc3)cc2N)cc1`: “inactive”; `O=C(OCC(=O)c1ccccc1Cl)c1cnccn1`: “inactive”.
Regarding `O=C(c1cc2ncc(Br)cn2n1)N1CCOCC1`, the outcome was inactive.
For `Cc1[nH]c2ccccc2c1C(O)CN1CCN(c2cccc(C(F)(F)F)c2)CC1` (centres undefined) the value was “inactive”; for `CC(=O)Oc1c2occc2cc2ccc(=O)oc12`, “inactive”; for `COc1cc(C2Nc3cccc4cccc(c34)N2)cc(OC)c1OC(C)=O`, “inactive”.
Turning to `O=C(NCCNS(=O)(=O)c1cccc(C(F)(F)F)c1)c1cc(OCC(F)(F)F)ccc1OCC(F)(F)F`, the call was inactive.
Next, `O=c1c(Br)c(Br)cnn1-c1ccccc1`: “inactive”.
For the compound `CCCOC(=O)C(C)n1cnc2sc(C)c(C)c2c1=O` (centres undefined), the call was inactive.
Take `Cc1ccc(OCc2nc3ccccc3[nH]2)cc1`: the compound was called inactive.
Next, `COc1ccc(OCCSc2nnc3sc4ccccc4n23)cc1`: “inactive”.
With `COc1ccc(C(=O)C(CO)Oc2ccccc2OC)cc1OC` (centres undefined), the compound was classed as inactive.
For `Clc1ccc(OCCn2cnc3ccccc32)cc1` the value was “inactive”; for `COC(=O)Cn1c(C)nc2ccccc21`, “inactive”; for `COc1ccccc1OCc1ccc(C(=O)N2CCN(C(=O)c3ccco3)CC2)cc1`, “inactive”.
For `S=C(Nc1ccccc1)Nc1nc2ccccc2n1CCOc1ccc(Cl)cc1` the value was “inactive”.
For `CCOC(=O)CCC(NC(=O)c1ccc(NCN2C(=O)CCC2=O)cc1)C(=O)OCC` (centres undefined), the compound was classed as inactive.
On to `CC(=O)c1c(C)nc(-c2ccc(Cl)cc2)nc1N=CN(C)C`, for which the call was inactive.
For `Cc1cccc(C=Nc2ccc3c(c2)oc2ccccc23)c1O` the value was “inactive”; for `CCc1cccc2c(C#N)cn(CC(=O)NCCOC)c12`, “inactive”.
Turning to `C/C(=N\n1nnnc1Nc1ccccc1)c1ccc(N)cc1`, the outcome was inactive.
Next, `Cc1ccc2c(c1)C(c1ccccc1)NCC(=O)N2` (centres undefined): “inactive”.
Next, `Cc1cc(C)nc(NC(=O)Cc2cccs2)n1`: “inactive”; `COc1ccc(/C=C/C(=O)O)cc1COc1cccc(C)c1`: “inactive”; `Cc1cccc(OCC(=O)NNc2c3ccccc3nc3ccccc23)c1`: “inactive”.
For `C=CCN=C(NC#N)SCc1ccccc1Cl` the value was “inactive”.
With `Cc1cc(C)c(NC(=O)COc2ccccc2C(=O)Nc2ccc3c(c2)oc2ccccc23)c(C)c1`, the compound was classed as inactive.
Next, `O=C1Nc2ccccc2/C1=C/c1cnc[nH]1`: “inactive”.
For `Cc1ccccc1OCCCCCn1ccnc1` the value was “inactive”; for `Cc1nn(-c2ccccc2)c2sc(-c3n[nH]c(=S)o3)cc12`, “inactive”; for `COc1ccc(OC)c(S(=O)(=O)N2c3cc(F)ccc3CCC2C)c1` (centres undefined), “inactive”.
For `Cc1cccc(Sc2c([N+](=O)[O-])ncn2C)c1` the value was “inactive”; for `Clc1ccc(OCCn2ccnc2)c2ccccc12`, “inactive”; for `Cc1ccc(C(=O)COC(=O)CNS(=O)(=O)c2ccccc2)cc1[N+](=O)[O-]`, “inactive”.
As to `O=C1/C(=C/c2ccccc2)NC(=S)N1C(c1ccccc1)c1ccccc1`, the compound was classed as inactive.
For `Cc1cc(C(=O)NNC(=S)NC(=O)/C=C/c2ccccc2Cl)n[nH]1`, the outcome was inactive.
For `CN(c1ccccc1)S(=O)(=O)c1cc(C(=O)Nc2nc3ccccc3[nH]2)ccc1Cl` the value was “inactive”.
Next, `COC(=O)CSc1nnc(-c2ccco2)n1Cc1ccco1`: “inactive”; `Cc1ccccc1Cn1c(=N)n(CC(=O)c2ccco2)c2ccccc21`: “inactive”; `O=C(CN1CCCCC1)Nc1cccc(Br)c1`: “inactive”.
As for `NC(=O)c1oc2ccccc2c1NC(=O)CN1CCCCC1`, the outcome was inactive.
Regarding `O=C(CSc1nnc2n(C3CCCCC3)c(=O)c3ccccc3n12)OC1CCCCC1`, the outcome was inactive.
Regarding `OC(COc1ccc2ccccc2c1Br)Cn1ccnc1` (centres undefined), the compound was classed as inactive.
For `COc1cc(C)ccc1OCCCOc1ccccc1Br` the value was “inactive”; for `COc1cccc(NC(=O)Cn2c(=O)n(CCCC(=O)NCc3ccco3)c(=O)c3ccccc32)c1`, “inactive”; for `Cc1ccc(N(CC(=O)N/N=C/c2ccco2)S(=O)(=O)c2ccccc2)cc1`, “inactive”.
For `CCCc1ccc(C(=O)CCC(=O)O)cc1` the value was “inactive”.
For `COc1cccc(C=NCCNC(=O)c2nonc2N)c1O` the value was “inactive”; for `Nc1nonc1C(=O)NCCN=Cc1cc(Cc2ccccc2)cc(Br)c1O`, “inactive”; for `Nc1nonc1-n1nnc(C(=O)N/N=C/c2ccc(Br)cc2)c1CSC1=NCCS1`, “inactive”.

For the origin of these results see PubChem BioAssay AID1981 (Southern Research Specialized Biocontainment Screening …, 2009).
